Screens deposited in PubChem by ICCB-Longwood Screening Facility, Harvard Medical School.
AID504770 = E. coli YBA685 growth inhibition, screen for V. cholerae RctB inhibitors; E. coli YBA685 rctB-dependent plasmid, OD600 growth, 3 h; hits give low values; z-score (test concentration not listed); hit rate 0.27% among 130,000; in the data active = z-score below about -2, passing the limit was not always enough
CapD inh = blocks the Bacillus anthracis CapD enzyme; z-score (test concentration not listed); hit rate 0.23% among 140,000; purified CapD enzyme, fluorescence intensity read-out; hits give low values; in the data active = z-score mostly below about -2.9, no sharp cut-off; inactive = mostly above about -1.9
* marks the source's active call; other numbers are inactive results; x = no result shown. Sampled rows, rich in hits. Any-hit rate of the full collection: about 0.36%.

SMILES	AID504770	CapD inh
O=C(NN1C(=O)CCC1=O)c1cccc(Br)c1	0.1	x
Cc1nc(-c2ccccn2)nc(SCc2ccccc2)c1Cl	-0.15	0.12
O=C(Nc1ccccc1)c1csc2ccc(Cl)cc12	1.4	-0.8
COc1cc(/C=C2/SC(=S)N(NC(C)=O)C2=O)ccc1O	-0.2	-4.8*
CCCCCn1cn[nH]c1=S	-0.3	x
CCOC(=O)c1sc(COc2ccccc2OC)nc1C	3	-2.7*
O=C(/C=C(\O)c1ccc(Cl)cc1)C(F)(F)F	-4.3*	-2.7
O=C1CSC(=Nc2cccc3ccccc23)N1	-0.9	2.7
COC(=O)CCC(=O)Nc1ccccc1	-0.25	0.74
Oc1c(C(c2ccccn2)N2CCN(c3ccc(F)cc3)CC2)cc(Cl)c2cccnc12 (configuration not stated)	0.6	x
CC1CN(S(=O)(=O)c2cccc(Cl)c2Cl)CC(C)O1 (configuration not stated)	x	-0.87
CC(Sc1ncnc2sc3c(c12)CCCC3)C(=O)O (configuration not stated)	-3.4*	1.8
O=S1(=O)CCN(Cc2cccc(C(F)(F)F)c2)CC1	-2.7*	0.15
CC1COc2c(F)c(F)cc3c(=O)c(C(=O)O)cn1c23 (configuration not stated)	-0.75	1.3
CC(C)n1c2ccc(Cl)cc2c2nc3ccccc3nc21	-0.45	-0.3
CN(C)P1(=S)C2=C(N3CCCCC3)CC(C)(C)CC2=NN1c1ccccc1 (configuration not stated)	2	x
O=C(O)C(C(=O)/C=C/c1ccccc1)=C1SCS1	-1	x
